A selection: hits, their analogues and other compounds. The true share with any hit is near 12%.
Cl transport mod = modulates chloride dependent transport by human KCC2. Q9H2X9. KCC2 cells, thallium flux FluoZin-2 fluorescence. B-score of Tl+ flux slope (higher = more flux/activation; lower = inhibition) at 10 µM. hit rate 2.2% among 190,000. AID 1456;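 active = thallium flux slope and its plate-corrected score both differing from the plate sample mean at a set confidence after two filtering rounds, in either direction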;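 also: slope of fluorescence scaled to starting intensity during 10 to 20 s after thallium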
Lmaj promast = reduces viability of Leishmania major promastigotes | resazurin fluorescence viability | inhibition, % at 10 µM | hit rate 9% among 200,000 | AID 1063; in the data active = inhibition above about 50%;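 also: promastigotes grown with compound for 44 hours at 28 °C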
WT yeast gro inh = growth inhibition of WT yeast, mitochondrial fusion screen; inhibition, % at 10 µM; mitochondrial fusion phenotypic screen, WT strain; hit rate 2.1% among 190,000; in the data active = inhibition above about 58%; tested in S. cerevisiae
INS promoter inh = TRM-6 insulin promoter activity inhibition; TRM-6 cells (human fetal islet line), insulin promoter-eGFP reporter, imaging; reporter expression induced with tamoxifen; inhibition, % at 2 µM; hit rate 0.9% among 130,000;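 active = inhibition above the mean plus 3 SD, with well images judged a real hit on visual review, cut at about 60% in these data, passing the limit was not always enough; inconclusive = inhibition over the cutoff but images rejected on review; inactive = inhibition not above the cutoff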
Ins promoter up = MIN6 insulin promoter up-regulation; MIN6 insulin promoter-GFP reporter, high-content imaging; stronger effect = higher value; z-score at 5 µM; hit rate 0.3% among 190,000; AID 1625;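 active = z-score above 3 at 5 µM with at least 500 cells counted in the well; inconclusive = wells under 500 cells, flagged as cytotoxic or low count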
ROMK mod = modulators of human ROMK potassium channel; B-score at 10 µM; hit rate 2% among 130,000; Tet-inducible ROMK, thallium flux fluorescence; actives lie on both sides;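 active = signal ratio slope over the read window, or its plate-corrected B-score, at least 3 SD from the plate mean, either direction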;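 also: B-score of the F/F0 ratio slope over 7 to 12 s after thallium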
KCC2 sec1 = confirmation of human KCC2 transport modulators | shares compounds with Cl transport mod | HEK293-KCC2, thallium flux, FluoZin2 fluorescence; stronger effect = higher value | normalised thallium flux (F/F0 slope) at 10 µM | hit rate 15% among 3,700;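 active = thallium flux slope above the same plate's solvent-only control mean plus 3 SD; inconclusive = the two replicate wells disagree; inactive = no significant difference from solvent-only control wells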
KCC2 bumet counter = bumetanide-insensitive thallium flux in KCC2 cells with ouabain, counter-screen | shares compounds with Cl transport mod | HEK293-KCC2 + bumetanide/ouabain, thallium flux FluoZin2; stronger effect = higher value | normalized thallium flux at 10 µM | hit rate 49% among 3,700 | AID 1714;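 active = thallium entry rate above the same plate's blocked-transporter control wells by more than 3 SD; inconclusive = the two repeat wells disagree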;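 also: raw slope of fluorescence over initial fluorescence between 10 and 20 s after thallium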
KCC2 sec2 = confirmation of human KCC2 transport modulators | shares compounds with Cl transport mod | HEK293-KCC2, thallium flux FluoZin2 fluorescence; actives lie on both sides; F/F0 rise rate, 10–20 s post-thallium | normalized thallium flux at 10 µM | hit rate 23% among 3,700;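 active = thallium flux slope more than 3 SD above or below the plate's solvent-only control mean, mostly below; inconclusive = the two repeat wells disagreed; inactive = no significant shift from solvent-only controls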;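 also: raw slope with 0.1% DMSO as baseline and bumetanide as block control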
HEK293 Tl flux = acts in parental HEK cells, KCC2 counter-screen; hit rate 46% among 3,700; thallium flux rate (normalised fluorescence) at 10 µM; HEK293 parental cells, thallium flux FluoZin2, ouabain; baseline-ratio fluorescence slope, 10–20 s after thallium; shares compounds with Cl transport mod;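 active = thallium flux rate significantly above the same plate's solvent-only control wells, beyond their mean plus 3 SD; inconclusive = the two replicate wells gave conflicting results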
KCC2 ouabain = modulates human KCC2 on retest with ouabain | shares compounds with Cl transport mod | HEK293-KCC2, thallium flux FluoZin2 fluorescence; bidirectional: low = inhibitor, high = activator | raw Tl+ flux slope (below DMSO = inhibition, above = activation) at 10 µM | hit rate 48% among 3,700;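 active = thallium flux slope beyond 3 SD from same-plate DMSO control mean in most replicates, usually higher, sometimes lower; inconclusive = repeat tests gave conflicting results; inactive = no significant difference from controls in most replicates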;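 also: slope of initial-normalized fluorescence between seconds 10 and 20 after thallium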
HEK counter2 = parental HEK flux effect, counter-screen 2; shares compounds with Cl transport mod; HEK293 parental, thallium flux FluoZin-2 fluorescence slope; thallium flux slope at 10 µM; hit rate 33% among 3,700; AID 1718;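 active = thallium flux slope above the same plate's solvent-control mean plus 3 SD in both duplicate wells; inconclusive = duplicate wells that disagreed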;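 also: run without ouabain in cells lacking the KCC2 cotransporter; slope of fluorescence scaled to its starting value between 10 and 20 s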
Active calls of the source: *.

S=c1[nH]c(-c2ccccc2)cn1/N=C/c1ccccc1Br was read as Cl transport mod 46*, Lmaj promast 22, WT yeast gro inh 68*, Ins promoter up -0.3, ROMK mod 0.51, KCC2 sec1 inconclusive, KCC2 bumet counter 0.066*, KCC2 sec2 0.063*, HEK293 Tl flux 0.067*, KCC2 ouabain 0.079* and HEK counter2 0.047*.
`CCn1ncc(C2=NOC(C(=O)NCc3ccc(OC)cc3)C2)c1C` (stereo not given) gave Cl transport mod 1.7, Lmaj promast 2 and Ins promoter up -1.3.
For CCOC(=O)N/N=C/c1c(C)c(C(=O)c2ccc(F)cc2)n2ccccc12 the results were Cl transport mod 0.012, Lmaj promast 8, WT yeast gro inh -14, INS promoter inh 57 and Ins promoter up 0.49.
Screening Cc1nn(-c2nnc(C)c(=O)[nH]2)c(C)c1SCC(=O)Nc1ccc(F)cc1 returned Cl transport mod 0.11, Lmaj promast 2, WT yeast gro inh 5 and INS promoter inh 11.
For C/C(=N\NC(=O)c1ccc(Cl)cc1)c1cccs1 the results were Cl transport mod 25*, Lmaj promast -5, WT yeast gro inh 15, INS promoter inh -144, Ins promoter up -0.63, ROMK mod -0.77, KCC2 sec1 0.006, KCC2 bumet counter 0.04*, KCC2 sec2 0.05*, HEK293 Tl flux 0.034*, KCC2 ouabain 0.041* and HEK counter2 0.029*.
For CCNC(=S)NNC(=O)c1cc(-c2cccc(OCC)c2)nc2ccccc12 the results were Cl transport mod -0.27, Lmaj promast -2, WT yeast gro inh -10, INS promoter inh -3, Ins promoter up -0.05 and ROMK mod -0.32.
Screening CC(C)[C@H](NC(=O)c1ccccc1)C(=O)OCC(=O)N1CCN(C(=O)c2ccco2)CC1 returned Cl transport mod -0.18, Lmaj promast -5, WT yeast gro inh -5, INS promoter inh 33, Ins promoter up 0.6 and ROMK mod 0.28.
For Cc1[nH]c(N=Nc2ccccc2)nc1N=Nc1ccccc1 the results were Cl transport mod 76*, Ins promoter up -0.2, ROMK mod 0.87, KCC2 sec1 0.04*, KCC2 bumet counter 0.14*, KCC2 sec2 0.059*, HEK293 Tl flux 0.096*, KCC2 ouabain 0.098* and HEK counter2 0.027*.
For CCOC(=O)Cc1csc(NC(=S)NC(=O)c2ccc(Cl)cc2)n1 the results were Cl transport mod 10*, Lmaj promast -9, WT yeast gro inh -2, Ins promoter up -0.46, ROMK mod 0.089, KCC2 sec1 0.0075, KCC2 bumet counter 0.043*, KCC2 sec2 0.042*, HEK293 Tl flux 0.042*, KCC2 ouabain 0.058* and HEK counter2 0.02*.
Screening CSC1=N/C(=C/c2cccnc2)C(=O)N1Cc1ccc(Cl)cc1 returned Cl transport mod -1.9 and Ins promoter up -0.04.
Screening O=C(/C=N/NC(=O)c1ccc(Cl)cc1Cl)c1ccccc1 returned Cl transport mod 91*, Ins promoter up -0.34, KCC2 sec1 0.0062, KCC2 bumet counter 0.1*, KCC2 sec2 0.062*, HEK293 Tl flux 0.048*, KCC2 ouabain 0.076* and HEK counter2 0.039*.
`O=C(Cn1cnc2c(nnn2Cc2ccc(F)cc2)c1=O)N1CCN(c2ccccc2)CC1` gave Lmaj promast 3, WT yeast gro inh 3, INS promoter inh -14, Ins promoter up -0.24, ROMK mod -1.4, KCC2 sec1 0.0068, KCC2 bumet counter 0.0044, KCC2 sec2 0.024*, HEK293 Tl flux 0.0076, KCC2 ouabain inconclusive and HEK counter2 0.011.
Screening O=C(CCCN1C(=O)/C(=C/c2ccccc2Cl)SC1=S)NNC(=O)c1cccnc1 returned Cl transport mod -4.9*, Ins promoter up 0.36, KCC2 sec1 0.009, KCC2 bumet counter 0.005, KCC2 sec2 0.031, HEK293 Tl flux 0.0069, KCC2 ouabain 0.017* and HEK counter2 0.011.
`O=C(/C=C/c1ccccc1)N1CCC(c2ccccc2)C1` (stereo not given) gave Cl transport mod -2.3, Lmaj promast -4, WT yeast gro inh 24, INS promoter inh -19 and ROMK mod -0.15.
CCCn1nnc(NC(=O)c2ccc(F)cc2)n1 was read as Cl transport mod -4.1*, Lmaj promast -5, WT yeast gro inh 38, INS promoter inh 31, Ins promoter up 0.06, KCC2 sec1 inconclusive, KCC2 bumet counter inconclusive, KCC2 sec2 0.03, HEK293 Tl flux 0.007, KCC2 ouabain 0.024 and HEK counter2 0.01.
For COc1ccc(CCNc2oc(COc3ccccc3F)nc2C#N)cc1 the results were Lmaj promast -3, WT yeast gro inh 35, INS promoter inh 38, Ins promoter up 0.11, ROMK mod 0.76, KCC2 sec1 0.0077, KCC2 bumet counter 0.0034*, KCC2 sec2 0.034, HEK293 Tl flux 0.0053*, KCC2 ouabain 0.017* and HEK counter2 0.0098.
CN1C/C(=C\c2ccc(N3CCOCC3)cc2)C(=O)/C(=C/c2ccc(N3CCOCC3)cc2)C1 was read as Cl transport mod -9.2*, Lmaj promast 100*, WT yeast gro inh -13, INS promoter inh -17, Ins promoter up -0.02, KCC2 sec1 0.0028*, KCC2 bumet counter -0.0007*, KCC2 sec2 0.017*, HEK293 Tl flux 0.0056*, KCC2 ouabain 0.0075* and HEK counter2 inconclusive.
C=CCN(C(=O)CNC(=O)c1cccs1)C(C(=O)NC1CCCCC1)c1cccnc1 (stereo not given) was read as Cl transport mod -1.6, Lmaj promast -6, WT yeast gro inh -14, Ins promoter up 0.01 and ROMK mod 0.24.

Source: PubChem BioAssay (several laboratories)
